Experimental data: PubChem BioAssay AID2284424 (EPA ToxCast)
Active and inactive are the calls of the source. How the source made its calls: active means hit-call score of the fitted dose curve at least 0.9, where 1 is the maximum; inactive means score below 0.9.

System: SRY-box transcription factor 2 (SOX2) Protein Expression, SOX2 (gene 6657)
Test: CCTE_Deisenroth_DEVTOX-GLR_Ecto_SOX2: CCTE's DevTox GLR-Ecto Assay Evaluation of SRY-box transcription factor 2 (SOX2) Protein Expression, Deisenroth Lab
Protocol: CCTE_Deisenroth_DEVTOX-GLR_Ecto assay is a cell-based, multiplex-readout assay that uses RUES2-GLR, a human pluripotent cell line, with measurements taken at 48 hours after chemical dosing in a 384-well microplateCCTE_Deisenroth_DEVTOX-GLR_Ecto_SOX2 is 1 of 4 assay components calculated from the CCTE_Deisenroth_DEVTOX-GLR_Ecto assay and it measures an the percentage of cells in an ectoderm state. Using a type of inducible fluorescent protein reporter, gain-of-signal activity can be used to understand changes in gene expression with fluorescent microscopy. The percentage of SOX2+ cells are determined by calculating the number of SOX2+ cells divided by the cell count. To generalize the intended target to other relatable targets, this assay component is annotated to the transcription factor intended target family, where the subfamily is SRY-related HMG-box.Data from the assay component CCTE_Deisenroth_DEVTOX-GLR_Ecto_SOX2 was analyzed as 1 assay endpoint. The endpoint is the percent change in SOX2+ cell population relative to the 0.2% DMSO control in the CCTE_Deisenroth_DEVTOX-GLR_Ecto assay. Furthermore, this assay endpoint can be referred to as a primary readout, because this assay has produced multiple assay endpoints where this one serves as a measure of ectoderm differentiation.
All assay protocols are aligned to the DevTox GLR-Endo assay workflow. Cells are seeded into 384-well microplates for 24 hours prior to initiating differentiation in defined media for a total duration of 48 hours. A total of two chemical exposures are administered in 24-hour intervals during the 48-hour differentiation period. At the assay termination point, cells are fixed and stained with a fluorescent dye demarcating the nucleus. High-content imaging is used to acquire brightfield and fluorescent channel images across 5 fields per well. Cell identification and mean biomarker fluorescence intensities are calculated with image analysis software to determine the total cell counts for viability assessment and the biomarker expression frequency for each lineage-dependent assay. A typical experimental design tests a 10-point concentration series (1 nM - 200 uM) for 28 compounds in single technical replicate. Assay plate controls include non-differentiated pluripotent cells (baseline control), lineage-specific differentiated cells (differentiation control), and DMSO solvent exposed differentiated cells (solvent control). Experiments typically comprise a minimum of four experimental replicates (n=4).

SMILES | outcome | AC50
O=C1CCC(N2C(=O)c3ccccc3C2=O)C(=O)N1 (stereo unspecified) | inactive | 
CC1=C(/C=C/C(C)=C/C=C/C(C)=C\C(=O)O)C(C)(C)CCC1 |  | 5.86 µM (active)
CC/C(=C(/CC)c1ccc(O)cc1)c1ccc(O)cc1 | inactive | 
CS(=O)(=O)OCCCCOS(C)(=O)=O |  | 21 µM (active)
CN(Cc1cnc2nc(N)nc(N)c2n1)c1ccc(C(=O)N[C@@H](CCC(=O)O)C(=O)O)cc1 |  | 0.106 µM (active)
Nc1nc2ncc(CNc3ccc(C(=O)N[C@@H](CCC(=O)O)C(=O)O)cc3)nc2c(=O)[nH]1 | inactive | 
Nc1cccc2c1C(=O)N(C1CCC(=O)NC1=O)C2=O (stereo unspecified) | inactive | 
CCCC(CCC)C(=O)O | inactive | 
CC(C)(c1ccc(O)cc1)c1ccc(O)cc1 | inactive | 
CC(=O)Nc1ccc(O)cc1 | inactive | 
O=c1[nH]cc(F)c(=O)[nH]1 |  | 9.11 µM (active)
CCN(CC)CCNC(=O)c1c(C)[nH]c(/C=C2\C(=O)Nc3ccc(F)cc32)c1C | inactive | 
O=C1NS(=O)(=O)c2ccccc21 | inactive | 
O=C1NC(=O)C(c2ccccc2)(c2ccccc2)N1 | inactive | 
CC1=C(/C=C/C(C)=C/C=C/C(C)=C/C(=O)O)C(C)(C)CCC1 |  | 0.471 µM (active)
CC1(C)S[C@@H]2[C@H](NC(=O)Cc3ccccc3)C(=O)N2[C@H]1C(=O)O | inactive | 
